A selection: hits, their analogues and other compounds. The true share with any hit is near 11%.
PI5P4Ka inh = qHTS for Inhibitors of phosphatidylinositol 5-phosphate 4-kinase (PI5P4K) | 330,000 compounds, 1.2% hits | Phosphatidylinositol 5-phosphate 4-kinase type-2 alpha (Homo sapiens), P48426 | PI5P4Kalpha enzyme, ADP-Glo luminescence, 60 min; stronger effect = lower value | AID 652105, 2013 | max response, %; active = max response of -50% or lower; inconclusive = between -30% and -50%; inactive = -30% or higher; also: value at the top dose of about 77 µM
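Luminescence from ADP-Glo served as readout of PI5P4Kalpha activity in a qHTS format. Reaction: enzyme, substrate, compound, ATP at 5 microM final, 60 min at RT.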
JMJD2A Tudor inh = qHTS Assay for Inhibitors of JMJD2A-Tudor Domain. AID 504339, 2011. Potency, µM (series often up to 114 µM), hits mostly inhibitors. AlphaScreen JMJD2A-Tudor / H3K4me3 peptide binding. Lysine-specific demethylase 4A (Homo sapiens), O75164. 390,000 compounds, 4.4% hits; also: nearly all actives have a fitted effect of over 50% in size
L3MBTL1 block = qHTS Assay for the Inhibitors of L3MBTL1. 230,000 compounds, 0.66% hits. Lethal(3)malignant brain tumor-like protein 1 (Homo sapiens), Q9Y468. AlphaScreen L3MBTL1–H3K9me1 peptide binding. Potency, µM (doses to about 57.1 µM), hits mostly inhibitors; also: nearly all actives have a fitted effect of over 60% in size
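AlphaScreen proximity signal between nickel-chelate acceptor and streptavidin donor beads (final 10 ug/mL) reports binding of 50 nM L3MBTL1 to 75 nM biotin-H3 K9me1 peptide; complex incubated with compounds 30 min at room temperature; cefsulodin titration as control.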
BAZ2B block = qHTS Assay for Inhibitors of BAZ2B | Bromodomain adjacent to zinc finger domain protein 2B (Homo sapiens), Q9UIF8 | AlphaScreen BAZ2B-H3K14Ac peptide displacement | Potency, µM (top dose mostly 114 µM), hits mostly inhibitors | 360,000 compounds, 4.4% hits | AID 504333, 2011; also: nearly all actives have a fitted effect of over 60% in size
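AlphaScreen luminescence quantifies BAZ2B engagement of H3K14Ac peptide; the protein and biotinylated peptide are both at 50 nM final, buffer PBS pH 7.4 with 0.01% Tween-20, all steps at room temperature.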
G9a block = qHTS Assay for Inhibitors of Histone Lysine Methyltransferase G9a; Histone-lysine N-methyltransferase EHMT2 (Homo sapiens), Q96KQ7; G9a H3K9 monomethylation, AlphaScreen, 2 h; Potency, µM (top dose mostly 102 µM), usual class: inhibitors; 350,000 compounds, 8.8% hits; AID 504332, 2011; also: nearly all actives have a fitted effect of over 75% in size
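Compounds were preincubated with 20 nM G9a for 15 min, after which biotinylated H3K9 peptide (500 nM) and SAM (20 uM) started a 2 h room-temperature reaction. Monomethylated product was quantified by antibody-based AlphaScreen chemiluminescence.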
HP1b binding inh = HTS for Inhibitors of HP1-beta Chromodomain Interactions with Methylated Histone Tails | 390,000 compounds, 0.56% hits | AlphaScreen HP1-beta / biotin-H3K9me3 peptide binding | Chromobox protein homolog 1 (Homo sapiens), P83916 | Potency, µM (highest dose often 114 µM), most hits filed as inhibitors; also: nearly all actives have a fitted effect of over 70% in size
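AlphaScreen: HP1-beta (50 nM) preformed 30 min with biotin-H3(1-18)K9me3 peptide (50 nM) in PBS pH 7.4, 0.01% Tween-20. Compound added for 30 min at RT, then streptavidin donor/nickel chelate acceptor beads (10 ug/mL) for 30 min.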
A number is an active result; n = inactive; u = inconclusive; x = no result given; [ ] = remark or other dose. Unless noted, calls follow the shape of the dose curve; as a rule, active = well fitted inhibition curve with a large enough effect; inconclusive = small, poorly fitted or top-dose-only effect; inactive = no such curve, though single readings can be large or run the other way.

SMILES	PI5P4Ka inh	JMJD2A Tudor inh	L3MBTL1 block	BAZ2B block	G9a block	HP1b binding inh
Cc1cccc(Cl)c1OCCN1CCCC1	n	3.98µM	n	u	39.8µM	n
COc1ccc(CCNC(=O)CCc2c(C)nc3c4c(C)cc(C)nc4nn3c2C)cc1OC	x	n	x	n	n	n
Cc1c(/C=N\NC(=O)C2COc3ccccc3O2)c2ccccc2n1C (configuration not stated)	n	u	n	u	n	n
N#CC(C#N)C(c1ccsc1)c1c(-c2ccccc2)[nH][nH]c1=O (configuration not stated)	n	n[11.4 µM]	n	n	n[12.7 µM]	n
CCOC(=O)c1cccc(NS(=O)(=O)c2c(C)nc3sc(C)cn3c2=O)c1	x	n	x	n	n	n
O=C(CSc1nnc(-c2ccncc2)n1-c1ccccc1Cl)Nc1ccc(C(=O)O)cc1	-65	n	x	x	u	n
Cc1ccc(C(=O)N/C(=C/c2ccco2)C(=O)NC2CCS(=O)(=O)C2)cc1 (configuration not stated)	n	n	n	n	u	n
COc1ccc(C2=C(C)C(N3CCC(C(=O)Nc4ccc(F)cc4C)CC3)=NS2(=O)=O)cc1	x	n	x	n	n	n
O=C1/C(=C/c2cccnc2)SC(=S)N1CCc1ccccc1	n	n	n	10µM	x	n
CC1=CC(=O)C(C(C)=Nc2ccccc2Cl)C(=O)O1 (configuration not stated)	n	u	n	n	50µM	n
Cn1c(=O)c2c(nc(NN=C3CCCCC3)n2C)n(C)c1=O	n	n	x	x	50.1µM	u
O=C(CSc1nc(-c2cccs2)nc2cc(=O)[nH]n12)Nc1ccc(F)cc1	x	n	x	n	n	n
COc1ccc(N2CCN(C(c3ccccc3)c3nnnn3Cc3ccc(F)cc3)CC2)cc1 (configuration not stated)	n	u	n	n	22.4µM	n
Nc1ccccc1Nc1cccc(C(F)(F)F)c1	n	u	n	50.1µM	6.31µM	u
COc1cccc(C2C3=C(N=c4s/c(=C\c5ccc(OCC(=O)O)cc5)c(=O)n42)c2ccccc2CC3)c1 (configuration not stated)	u	45µM	n	50µM	20µM	n
O=C(ONC(=O)C1C2C=CC(C2)C1C(=O)NOC(=O)c1ccccc1)c1ccccc1 (configuration not stated)	n	0.794µM	x	x	x	n
CCc1c(C)c2ccc3c(c2oc1=O)CN(Cc1ccccc1)CO3	x	n	x	n	n	n
COc1cnc(SC(C)C)[nH]c1=O	n	n	n	n	x	n
O=C(COc1ccc(Cl)cc1)Nc1ccccc1Cl	n	n	n	n	x	n
NC(=S)N/N=C/c1c[nH]c2ccc(OCc3ccccc3)cc12	n	u	n	35.5µM	39.8µM	n
CN1CCCN(C(c2ccccc2)c2ccc(Cl)cc2)CC1 (configuration not stated)	n	79µM	n	u	u	n
CCOc1ccc(-n2c(SCC(=O)Nc3ccc(CC)cc3)nc3c(oc4ccccc43)c2=O)cc1	x	n	x	n	n	n
CCc1nnc(SCC(=O)N(CC)c2ccccc2)c2cc3oc(C)cc3n12	x	n	x	u	n	n
CCOc1ccc(NC(=S)N/N=C(\C)Cc2ccc(OC)cc2)cc1	n	7.08µM	n	u	u	n
COC(=O)CN1C(=O)CSc2ccc(S(=O)(=O)Nc3ccc(F)c(Cl)c3)cc21	x	n	x	n	u	n
SMILES	PI5P4Ka inh	JMJD2A Tudor inh	L3MBTL1 block	BAZ2B block	G9a block	HP1b binding inh
COc1c(O)cccc1O	x	x	x	x	n[2.33 µM]	x
CCc1ccc(-n2c(=O)c3cccnc3n2CC(=O)Nc2cc(F)ccc2F)cc1	x	n	x	n	n	n
CS/C(N)=N/N=C/c1cc(Br)cc(Br)c1O	n	n	n	13µM	n	n
CCOC(=O)C1CCN(C(=O)CSc2n[nH]c(-c3ccccc3Cl)n2)CC1	x	n	x	n	u	n
Cc1nc2sccn2c(=O)c1S(=O)(=O)Nc1cc(Cl)ccc1O	x	n	x	n	u	n
Cn1nnc2c(N3CCN(Cc4ccccc4)CC3)ncnc21	x	n	x	x	x	n
CCOC(=O)c1ccc(S(=O)(=O)N2CCC(N3CCCCCC3)CC2)cc1	n	x	x	x	x	x
C[C@@H](/C=C/c1ccc2ccccc2c1)C1COC(=O)C[C@H]1O (some centres not stated)	x	n	x	x	x	n
Cc1cc(/C=N/NC(=O)C(O)(c2ccccc2)c2ccccc2)c(C)n1-c1cccc(C(=O)O)c1	-51	u	u	56µM	40µM	n
CC[n+]1c(/C=C/c2ccc(OC)c(OC)c2)ccc2ccccc21	n	u	n	u	x	n
O=C(CCC1N=C2c3ccccc3N=C(SCc3cccc(F)c3)N2C1=O)NCCc1ccccc1 (configuration not stated)	x	n	x	n	n	n
COc1ccccc1-c1noc(CCC(=O)Nc2ccccc2Cl)n1	x	n	u	n	2.82µM	n
O=C1Cc2c([nH]c3ccc(Br)cc23)-c2ccccc2N1	n	n	x	x	40µM	n
Cc1cccc(C)c1NC(=O)Cn1c(SCC(=O)NCc2ccccc2)nc2ccccc21	x	n	x	n	n	n
COc1ncc2nc(-c3ccccc3)c(=O)n(-c3ccccc3)c2n1	x	x	x	x	n[0.501 µM]	x
CCC(CC)C(=O)Nc1ccc(S(=O)(=O)N2CCC(c3nc4ccccc4s3)CC2)cc1	x	n	x	n	u	n
Cc1ccc(N(CC(C)C)S(=O)(=O)c2nnc(NC(=O)c3cccs3)s2)cc1	x	n	x	n	n	n
CC1CN(CCCCSc2ccc(Cl)cc2)CC(C)O1 (configuration not stated)	n	18µM	n	u	22µM	u
COc1ccc(-c2csc(NC(=O)C3=COCCO3)n2)cc1OC	n	n	n	u	56µM	n
Cc1ccc(OCCn2ccc(=O)[nH]c2=O)cc1C	x	n	n	n	n	n
CN1CCC(=O)N(CCOc2ccccc2)CC1	n	u	n	u	28.2µM	n
S=c1[nH]nc(-c2cccs2)n1/N=C/c1cn(-c2ccccc2)nc1-c1ccccc1	n	u	n	u	n	u
C#CCOCCOCCOCCNc1nc(N2CCN(C(=O)CCCCCCCCCCNC(=O)Cn3cc(CCCCCN)nn3)CC2)nc(N2CCN(C(=O)CCCCCCCCCCNC(=O)[C@H]([C@@H](C)CC)n3cc(CCCCN=C(N)N)nn3)CC2)n1	-72	56µM	n	56µM	n[2.33 µM]	u
